In the library only some 0.77% were active in any assay of this set; here they are far more common.
Vif-APOBEC3G blk = qHTS for Inhibitors of Vif-A3G Interactions: qHTS; Potency, µM (doses to about 46.1 µM), without a hit: at the top dose activity, negative = active, actives largely listed as inhibitors; DNA dC->dU-editing enzyme APOBEC-3G (Homo sapiens), Q9HC16; HeLa A3G-eYFP + Vif (tagged APOBEC3G with the HIV-1 protein that degrades it), YFP fluorescence, overnight; actives 0.076% (n = 410,000); also: potency is read from the fitted curve at half-maximal effect; % is scaled to controls: 0 for no effect and ±100 for the full control effect; nearly all actives have a fitted effect of over 60% in size
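HeLa cells stably expressing Vif and C-terminally eYFP-tagged A3G, seeded overnight at 37 deg C, then exposed to compound by pintool overnight at 37 deg C. Rise in yellow fluorescence (Ex 488/Em 500-530, Acumen) marks blocked Vif-driven A3G degradation.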
GCN5L2 inh-1 = qHTS Assay for Inhibitors of GCN5L2 | Histone acetyltransferase KAT2A (Homo sapiens), Q92830 | GCN5L2 HAT assay, ThioGlo1 CoA-SH fluorescence | Potency, µM (top dose mostly 58.9 µM), inactives show at the highest dose activity change, negative = inhibition, most hits filed as inhibitors | actives 0.21% (n = 390,000) | AID 504327, 2011; also: potency is read from the fitted curve at half-maximal effect; % is scaled to controls: 0 for no effect and ±100 for the full control effect
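ThioGlo1-coupled HAT assay: 20nM GCN5L2, 70uM acetyl-CoA, 75uM H3(1-25) peptide, pH 7.5. Fluorescence read at 340/540nm at start and after 20 min at room temperature.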
GoLoco inh red = qHTS Assay for Inhibitors of RGS12 GoLoco Motif Activity (Red Fluorophore). Guanine nucleotide-binding protein G(i) subunit alpha-1 (Homo sapiens), P63096. Gai1:RGS12 GoLoco peptide FP, rhodamine, 10 min. Potency, µM (highest dose often 61.6 µM), inactives show at the highest dose activity, negative = inhibition, usual class: inhibitors. actives 0.44% (n = 230,000). AID 880, 2007; active = well fitted inhibition curve with a large enough effect, not every such curve was filed as active; inactive = no such curve, though single readings can be large or run the other way; also: potency is read from the fitted curve at half-maximal effect; % is scaled to controls: 0 for no effect and ±100 for the full control effect; nearly all actives have a fitted effect of over 30% in size
PKM2 act = qHTS Assay for Activators of Human Muscle isoform 2 Pyruvate Kinase; Pyruvate kinase PKM (Homo sapiens), P14618; purified PKM2, Kinase-Glo ATP luminescence, activation; response scale: 0% is enzyme alone, no compound; Potency, µM (highest dose often 57.5 µM), inactives show top-dose activation, usual class: activators; actives 0.34% (n = 260,000); AID 1631, 2009; also: potency is read from the fitted curve at half-maximal effect; % is scaled to controls: 0 for no effect and ±100 for the full control effect; nearly all actives have a fitted effect of over 55% in size
Target sequence (P14618 whole entry, looked up, canonical isoform): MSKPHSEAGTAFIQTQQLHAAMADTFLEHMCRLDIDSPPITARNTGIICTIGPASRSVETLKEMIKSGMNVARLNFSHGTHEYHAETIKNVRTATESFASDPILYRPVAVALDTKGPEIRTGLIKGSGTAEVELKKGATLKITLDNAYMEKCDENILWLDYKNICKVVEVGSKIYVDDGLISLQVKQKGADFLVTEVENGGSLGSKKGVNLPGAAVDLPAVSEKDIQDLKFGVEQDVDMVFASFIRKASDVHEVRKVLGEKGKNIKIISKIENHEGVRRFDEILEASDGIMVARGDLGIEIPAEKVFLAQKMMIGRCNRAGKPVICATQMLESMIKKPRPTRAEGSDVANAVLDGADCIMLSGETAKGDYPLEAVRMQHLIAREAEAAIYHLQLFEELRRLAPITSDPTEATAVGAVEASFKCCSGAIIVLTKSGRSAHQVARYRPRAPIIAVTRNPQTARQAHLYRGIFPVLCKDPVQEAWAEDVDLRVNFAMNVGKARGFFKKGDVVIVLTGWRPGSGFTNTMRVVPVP
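Kinase-Glo luminescence reports ATP generated from ADP (0.1 mM) and PEP (0.5 mM) by purified hPK-M2 after 1 h at room temperature, pH 7.2 imidazole buffer; intermediate enzyme activity allows detecting inhibitors and activators.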
IL2 activator = qHTS of IL-2 Activators; AID 652025, 2013; IL-2 activation reporter assay, cell-based qHTS; stimulated with anti-CD3/CD4/CD28 beads; in transgenic mouse T cells; actives 0.065% (n = 360,000); activation, % (series mostly up to about 46 µM); in the data active = activation above about 50%; inconclusive = mostly about 30% to 49%; also: 0% is about no effect
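Quantitative HTS in unstimulated transgenic mouse T cells, with memory T cells as non-tolerant control and PMA/ionomycin as tolerance-bypass control. Compound pretreatment lasted 60 minutes before 18 h bead stimulation; EGFP/DsRed fluorescence read.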
Vif-APOBEC3F blk = qHTS for Inhibitors of Vif-A3F Interactions: qHTS | actives 0.2% (n = 390,000) | AID 602313, 2012 | Potency, µM (doses to about 46.1 µM), for inactives: at the highest dose activity, negative = active | HeLa A3F-eYFP + Vif (tagged APOBEC3F with the HIV-1 protein that degrades it), YFP fluorescence increase; also: potency is read from the fitted curve at half-maximal effect; % of control where 0% means no effect; nearly all actives have a fitted effect of over 65% in size
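HeLa cells stably expressing Vif plus C-terminally eYFP-tagged A3F were seeded, incubated overnight at 37 deg C, dosed with compound, incubated overnight again at 37 deg C. Yellow fluorescence (Ex 488/Em 500-530) reported blocked Vif-mediated A3F-eYFP degradation.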
HeLa tox = Secondary assay for Activators of Human Pyruvate Kinase M2 isoform - Cell Titer Glo cytotoxicity assay; shares compounds with PKM2 act; HeLa viability, CellTiter-Glo ATP luminescence, 24 h; activity change, negative = cytotoxicity, % at 57.5 µM; 230 tested, under 10 active; AID 1898, 2009; also: % of control where 0% means no effect
GCN5L2 inh-2 = qHTS Assay for Inhibitors of GCN5L2: Hit confirmation; shares compounds with GCN5L2 inh-1; GCN5L2 HAT, ThioGlo1 CoA fluorescence, 20 min; Potency, µM, actives largely listed as inhibitors; actives 70% (n = 140); AID 588347, 2011
An asterisk follows results filed as active; u = inconclusive; x = no result shown; [ ] = remark or other dose. Unless noted, calls follow the shape of the dose curve; as a rule, active = well fitted curve in the direction sought with a large enough effect; inconclusive = small, poorly fitted or top-dose-only effect, or another doubt; inactive = no such curve, though single readings can be large; an effect the other way counts as inactive or inconclusive.

SMILES | Vif-APOBEC3G blk | GCN5L2 inh-1 | GoLoco inh red | PKM2 act | IL2 activator | Vif-APOBEC3F blk | HeLa tox | others
CS(=O)(=O)Nc1ccc(C2=NN(C(=O)c3ccco3)C(c3ccccc3F)C2)cc1 (centres undefined) | -4% | -19% | 9% | 3.2µM* | -4 | -2% | 0
CC1=CC(=C(C#N)C#N)c2ccccc2N1C | u | -8% | 4% | 1% | -3 | u | x
CNC(=O)NC(=O)CSc1ncc(C(F)(F)F)cc1Cl | 0% | -2% | -1% | 0.4µM* | 1 | 1% | 0
CCCC(=O)NNC(=O)c1c(O)c2ccccc2[nH]c1=O | 0% | -1% | 0% | -2% | 0 | u | x
CC(=O)Oc1c(C)cc(OCC(O)CNC(C)C)c(C)c1C (centres undefined) | x | -14% | 13% | x | x | x | x
Cc1cc(N2C(=O)C(O)=C(C(=O)c3cc4ccccc4o3)C2c2cccc(Br)c2)no1 (centres undefined) | -9% | u | x | x | 1 | u | x | GCN5L2 inh-2=u
COCCN1C[C@@H](CO)O[C@@H](n2cnc3c(NCCO)ncnc32)C1 | 3% | x | x | x | 0 | x | x
CCCc1cc(=O)[nH]c(Nc2cccc(Cl)c2Cl)n1 | -10% | -6% | x | x | x | -13% | x
Cc1ccc(N2C(=O)C3C(C(=O)c4ccccc4)=NN(c4ccccc4)C3C2=O)cc1 (centres undefined) | 1% | 20µM* | 4% | -2% | -1 | -18% | x | GCN5L2 inh-2=u
COc1ccc2[nH]c(=O)c(-c3noc(-c4ccccc4)n3)cc2c1 | -1% | -57% | 21% | 11µM* | 1 | x | -27
Cc1nc2ccc(NC(=O)c3cc([N+](=O)[O-])cc([N+](=O)[O-])c3Cl)cc2s1 | -28% | u | -12% | 2% | 1 | 4% | x | GCN5L2 inh-2=8.1*
Cc1coc2c1C(=O)C(=O)c1c-2ccc2c(C)cccc12 | 2% | -24% | -8% | -11% | -3 | -1% | x
NC(=O)CC(NC(=O)Cc1ccc(Br)cc1)c1ccc(NCCc2ccc(F)cc2)c([N+](=O)[O-])c1 (centres undefined) | -15% | 8% | -3% | u | -1 | 2% | x
Cc1ccc(/C=C(\C#N)C(=O)Nc2ccc(Br)cc2)o1 | x | -7% | x | x | x | x | x
Cc1ccc2c(c1)c(/C=C/c1cc[n+](C)cc1)c(C)n2C | u | -20% | x | x | 4 | -91% | x
CCOC(=O)N1CCc2c(sc3c2C(=O)NC(c2ccccc2)N3)C1 (centres undefined) | -22% | 0% | 16% | 3% | -1 | 0% | x
CC(C)(C)n1ncc2c(=O)n(Cc3cc(C(F)(F)F)ccc3Cl)cnc21 | 2% | x | x | x | x | x | x
CCSS(=O)(=O)c1cccc2cccnc12 | -13% | 3.2µM* | -33% | 9% | -4 | -18% | x | GCN5L2 inh-2=3.6*
O=S(=O)(NC1CCN(S(=O)(=O)c2c(F)cccc2F)CC1)c1ccc2c(c1)OCCO2 | -1% | -14% | x | x | 0 | 4% | -29
Nc1c(C(=O)NCc2ccco2)sc2nc(N3CCOCC3)c3c(c12)CCCC3 | -10% | u | 2% | 6% | -1 | -6% | x | GCN5L2 inh-2=u
CN1C(=O)/C(=C/c2coc3ccc(O)cc3c2=O)SC1=S | 1% | -1% | 28% | 3% | 0 | -10% | x
CCn1c(N)c(C(=O)NCc2ccco2)sc1=S | -6% | u | -25% | 3.5µM* | -1 | -3% | -26
COc1ccc(N2CCN(C(=O)c3cccnc3)CC2)c([N+](=O)[O-])c1 | 0% | -6% | 20µM* | -5% | -1 | 8% | x
O=c1c2oc3ccccc3c2ncn1Cc1ccccc1Cl | 2% | x | 7% | 4% | -2 | -5% | x
CCC(C)Oc1nc2ccccc2nc1NS(=O)(=O)c1ccccc1 (centres undefined) | 0% | -12% | 5% | -14% | -3 | -3% | x
SMILES | Vif-APOBEC3G blk | GCN5L2 inh-1 | GoLoco inh red | PKM2 act | IL2 activator | Vif-APOBEC3F blk | HeLa tox | others
Cn1c(SCC(=O)c2ccc(-c3ccccc3)cc2)nnc1-c1ccco1 | 1% | 28µM* | 54% | u | -2 | -7% | x | GCN5L2 inh-2=u
Cc1nc2cc(NCc3ccccc3O)ccc2n1Cc1ccccc1 | -4% | -21% | -1% | 5µM* | 0 | 7% | -12
O=c1c2ccc(Cl)cc2[nH]c(=S)n1Cc1cccnc1 | 3% | 15% | 5% | 3.2µM* | 0 | -1% | 3
Cn1cc(/C=C/c2cc[n+](C)cc2)c2cc(F)ccc21 | u | -16% | x | x | 206* | u | x
O=S(=O)(NC1CCN(S(=O)(=O)c2c(F)cccc2F)C1)c1ccc2c(c1)OCCO2 (centres undefined) | 0% | 1% | x | x | 0 | -2% | u
Clc1ccccc1/C=C\c1ccnc2ccccc12 | x | x | 14%[14.2 µM] | x | x | x | x
Cc1cc2c(cc1S(=O)(=O)Nc1cc(C(F)(F)F)cc(C(F)(F)F)c1)OCC(=O)N2 | -7% | -13% | x | x | x | 3% | x
O=c1[nH]c(=O)n(C(c2ccccc2)c2ccccc2)cc1Br | -2% | -3% | 7% | 0% | 1 | 15% | x
CC(C)(C)CC(C)(C)N1CNC(=S)NC1 | 0% | 2% | 0% | -1% | 0 | -6% | x
COc1ccc2c(C(=O)NCCCCO)c(-c3ccc(S(C)(=O)=O)cc3)sc2c1 | -1% | u | x | x | 1 | 1% | x | GCN5L2 inh-2=36*
COc1ccc(S(=O)(=O)c2ccc(O)cc2)cc1 | 2% | -12% | 5% | 4.5µM* | 2 | 1% | 0

Bioassay records as filed in PubChem BioAssay.
